The results in this text go back to ChEMBL document CHEMBL4513216, “Probing the Open Global Health Chemical Diversity Library for Multistage-Active Starting Points for Next-Generation Antimalarials” (ACS Infect Dis, 2020).

The campaign covered roughly 65,000 compounds. About 2,100 (3.2%) showed an effect of 50% or more. The median lay at about -52%. The sample as a whole holds a higher share of strong results than the screen did.

For this assay, the system named is Plasmodium falciparum. The assay can be described thus: Screen against P. falciparum Asexual Blood Stage (ABS), at 5uM. The format is functional, Dd2. The note with it: tested at 5 uM.
As for `CN(C)c1ncc(I)c(C2CCCN2C)n1` (stereo unspecified), the INHIBITION is reported as 20.7%.
As for `COCCN1CCOCC12CCN(c1nccs1)CC2`, the figure is -151%; as for `COc1ccc(-n2ccc(C(=O)NCCN3CCCC(C)C3)n2)cc1` (stereo unspecified), 7.72%; as for `COc1ccc(NS(=O)(=O)C=c2[nH]c(=O)n3cccc3c2=O)cc1Cl`, -76.2%.
The result for `Cc1ccc(NC2CCN(C(=O)c3cccc4[nH]ncc34)CC2)nn1` reads -12.4%; that for `CC(C)c1n[nH]c(C(=O)Nc2cc[nH]n2)c1Br`, -208%.
As for `Cc1ccc(CCN2CCCC23Cc2ccccc2CNC3=O)cc1` (stereo unspecified), the figure is -15.1%; as for `Cc1nn(C)c(N(C)C)c1CNC1CCc2c(F)cccc21` (stereo unspecified), -24.9%; as for `CNC(=O)NC(=O)CN1CCCC(Cc2ccccc2OC)C1` (stereo unspecified), -87.4%.
Turning to `Fc1cccc(CN2CCOC3(COCCN(CC4CC4)C3)C2)c1` (stereo unspecified), the INHIBITION was determined as 63.4%.
As for `CC(C)(C)n1nc(C2CC2)cc1C(=O)NC1CCN(CC(N)=O)CC1`, the figure is -56.9%.
`COc1ccc(CN2C[C@@H]3OCCN(CC4CCCO4)[C@@H]3C2)cc1` (stereo partly specified): the INHIBITION is recorded as -115%.
As for `Cc1ccc(NC2CCN(C(=O)c3c(C)nn(C)c3Cl)CC2)nn1`, the figure is 62.2%; as for `COc1c(CNCc2ccccc2CO)c(C)nn1C`, -2.62%; as for `CSCCCN1CCN(c2ccc(Cl)cn2)CC1`, 30.7%.
For the molecule `FC1(F)CCN(c2ccccc2)CC12CCN(c1ncccn1)C2` (stereo unspecified), the INHIBITION is -145%.
The result for `O=C(CCc1nnc2ccccn2c1=O)NCc1ccc2c(c1)OCO2` reads -108%; that for `CC(C)(CNC(=O)C(C)(C)c1ccccc1F)C(N)=O`, -83%.
The result for `CNC(=O)c1cn2cc(-c3ccccc3Cl)n(CC3CC3)c(=O)c2n1` reads 54.7%; that for `CCn1nc2c(cc1=O)CN(Cc1nc(CCOC)no1)CC2`, -151%.
The result for `CCc1nc2n(n1)CC(NCc1nnc(C(C)C)o1)CC2` (stereo unspecified) reads -107%; that for `CC1CN(Cc2ccccc2Cn2cccn2)CCN1C` (stereo unspecified), 48.4%.
Regarding `CN1CCN(C[C@H]2CC[C@@H](Cc3ccc4c(c3)OCO4)O2)CC1`, the INHIBITION was found to be -28.1%.
On to `Cc1ccc(S(=O)(=O)N2CCCCC(N3CCN(C)CC3)C2)cc1F` (stereo unspecified), for which the INHIBITION is listed as 39.6%.
As for `Cc1cccc(C(=O)N2CC[C@]3(C[C@H](OCc4ccccn4)CO3)C2)c1`, the figure is -121%.
The result for `CCC(=O)Nc1ccc2c(c1)C1(CCOCC1)CN2CCOC` reads -59.9%; that for `CC(=O)N1CCO[C@@H]2CN(S(=O)(=O)C3CC3)C[C@@H]2C1`, -114%; that for `Cc1cc(C)n(C2CN(Cc3ccccn3)C2)n1`, -90.2%.
Turning to `CC(C)C(=O)N1CCC2(CC1)COCCN2Cc1ccc(F)cc1`, the INHIBITION was -29.9%.
As for `OCCN1CCN(Cc2cnc3c(-c4ccccc4)cnn3c2)CC1`, the figure is 20.3%.
For the molecule `CC(NC(=O)NC1CCN(Cc2ccncc2)CC1)c1ccc(F)cc1` (stereo unspecified), the INHIBITION was -35.2%.
The result for `COc1ccc2nnc(CCCC(=O)NCc3ccccc3OC)n2n1` reads -64.6%; that for `CC(C)N(Cc1ccc(C(=O)O)o1)C(C)C`, -21.6%; that for `CNS(=O)(=O)c1cccc(C(C)NCc2cccc(C)c2C)c1` (stereo unspecified), 69.7%.
Consider `CC1CCCN1Cc1cccc(C(=O)Nc2ccc3c(c2)CCC3=O)c1` (stereo unspecified), for which the INHIBITION is reported as 30.1%.
As for `Cn1cc(CN2CCCCC2c2ccc(-c3cnn(C)c3)nc2)cn1` (stereo unspecified), the figure is -15.7%; as for `CC(=O)N1CCCN(Cc2ccon2)c2ccccc21`, -22.6%.
The result for `CCc1ccc(CN2CCC(CNS(=O)(=O)C3CC3)C2)nc1` (stereo unspecified) reads 19.1%; that for `COc1c(CNCC(O)c2cccc(F)c2)c(C(C)C)nn1C` (stereo unspecified), 63.5%.
Regarding `Cc1cc(C2CCCN(CCC(=O)N3CCc4ccccc43)C2)n[nH]1` (stereo unspecified), the INHIBITION stood at 62.9%.
As for `Cc1ccc2c(c1)OCCCC2NC1CCN(C)CC1` (stereo unspecified), the figure is 50.3%.
The result for `CN(C)S(=O)(=O)N1CC[C@]2(O)CCN(CCc3cccc(F)c3)C[C@@H]2C1` reads 53.4%.
As for `CCC(=O)N1CC[C@H]2[C@H](C[C@@H](Cn3cccn3)N2c2nccs2)C1`, the INHIBITION is -13.4%.
The result for `CCc1nc(C2CCCN2Cc2nc3ccccc3o2)no1` (stereo unspecified) reads -23.2%; that for `COC(=O)c1cc(C(=O)N2CCCC(C)C2)n(-c2ccccc2)n1` (stereo unspecified), 50.2%; that for `CN(Cc1ccccc1)CC(O)Cn1cnc2ccsc2c1=O` (stereo unspecified), 19%.
The result for `c1ccc(CN2CCn3c(Cn4cncn4)cnc3C2)nc1` reads -53.9%; that for `Cc1ccc(=O)n(CC2(O)CCN(Cc3c(F)cccc3F)CC2)n1`, -42.4%; that for `CC(C)n1c(=O)c2ccccc2n(CCCN(C)C)c1=O`, 59.5%.
The result for `c1coc(-c2nnc(CN3CCCC(CN4CCCCCC4)C3)o2)c1` (stereo unspecified) reads -67.1%.
With `O=C(CCCc1cccs1)N1CCC(N2CCNC2=O)CC1`, the INHIBITION is listed as -185%.
The result for `Clc1ccc2cccnc2c1CN1CCCC1Cn1cncn1` (stereo unspecified) reads 53.7%; that for `CC(O)CNCc1c[nH]nc1-c1cc2ccccc2o1` (stereo unspecified), -15.3%.
As for `Cn1ncc2c(NCCC34CCCN3CCC4)nc(C3CCCC3)nc21`, the figure is 63.3%; as for `CCc1nccn1CC(=O)Nc1cccc(N2CCCC2)c1`, -50.9%; as for `Cc1ccc(CCC(=O)N2CCOCC2)cc1Cl`, -148%.
